We go through 68 molecules from PubChem BioAssay AID624413 (The Scripps Research Institute Molecular Screening Center, 2012).

Among all 1,400 compounds or so, about 160 (11%) were called active. Cut-off read from the data, not from the text of the source: active = inhibition above about 15%; inactive = the rest. A selection follows.

The test in a line: viability loss in Jurkat lymphocytes – cell-based, luminescence, high throughput, cytotoxicity control for T. brucei MetRS inhibitor project (AID 624413).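 Note: 0% = vehicle and 100% = reference inhibitor.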 The note with it: Jurkat cells viability, ATP luminescence; at 8.3 µM; active compounds read high.
Consider `Cc1ccc(NC(=O)C(C)c2cccc(C(=O)c3ccccc3)c2)cc1` (stereo not drawn), for which the inhibition was 1.82% (inactive).

Take `NC1=NC(=O)S/C1=C\c1ccc(O)cc1`: the inhibition is 7% (inactive). Then `c1ccc2cc3[nH]c(CN4CCCCC4)nc3cc2c1`, with -5.35% (inactive). `Cc1ccc(CNC(=O)CSc2nnc3c(n2)[nH]c2ccc(F)cc23)cc1`: the inhibition is -1.93% (inactive). Next, `Cc1c(CN2CCC(CO)(CCOc3ccccc3)CC2)[nH]c2ccc(Cl)cc12`: 13.6% (inactive).

Consider `O=C(Cn1c2[n+](c3ccc(C(F)(F)F)cc31)CCCCC2)Nc1c(F)cccc1F`, for which the inhibition is 7.63% (inactive). On to `O=C(Cc1ccc(S(=O)(=O)N2CCOCC2)s1)Nc1ccc(Br)c(C(F)(F)F)c1`, for which the inhibition was 4.25% (inactive).

On to `O=C(NCc1cccc(CNC(=O)Nc2cccc(O)c2)c1)Nc1cccc(O)c1`, for which the inhibition was 13.5% (inactive). As to `O=[N+]([O-])c1ccc(N2CCN(c3ccc(O)cc3)CC2)c(Cl)c1`, the inhibition was 1.76% (inactive).

`O=C(Nc1ccc(S(=O)(=O)Nc2ncccn2)cc1)c1cncc(Br)c1`: the inhibition was -8.56% (inactive). With `CC(=N\NC(=O)c1cc(Br)ccc1O)/C(=N/O)C(=O)Nc1ccccc1`, the inhibition was 9.24% (inactive). Then `O=C(CSCC(=O)Nc1cccc([N+](=O)[O-])c1)Nc1ccccc1`, with -0.93% (inactive); and `O=S(=O)(NCc1ccc(Cl)cc1Cl)c1cccs1`, with -0.99% (inactive). Regarding `O=C(NNc1cc(Cl)cc(Cl)c1)c1c(F)cccc1Cl`, the inhibition was 1.84% (inactive). On to `OC(c1cc(Cl)cc(Cl)c1)c1ncc(-c2ccccc2C(F)(F)F)[nH]1` (stereo not drawn), for which the inhibition is 6.67% (inactive). With `Oc1[nH]c2ccc(Br)cc2c1N=Nc1nn[nH]n1`, the inhibition is -3.84% (inactive). Next, `CCCCN(C)Cc1c(C)[nH]c2ccc(Cl)cc2c1=O`: -0.56% (inactive); `Fc1ccc(NC(=S)N2CCc3[nH]c4ccccc4c3C2)cc1`: -0.86% (inactive). In the case of `Cc1cc(C)cc(NC(=O)N(C)Cc2ccccc2)c1`, the inhibition is -0.98% (inactive).

Consider `O=C(OCc1nc2ccccc2[nH]1)C1CCCCC1`, for which the inhibition was -2.05% (inactive). Then `O=C(Nc1ccc(Cl)cc1)N1CCc2[nH]c3ccccc3c2C1`, with 1.46% (inactive); and `COc1ccccc1-n1c(SCC(=O)Nc2ccc(Cl)cc2)nc(O)c(Cc2ccccc2)c1=O`, with -1.69% (inactive). As for `CN(C(=O)CSc1nnc(-c2c[nH]c3ccccc23)o1)C1CCS(=O)(=O)C1` (stereo not drawn), the inhibition is -7.37% (inactive). Take `O=C(/C(=N\O)n1cncn1)c1ccc(Br)cc1Br`: the inhibition is -3.9% (inactive). Regarding `COc1ccc(CCn2ccc(O)c(Cc3ccc(Cl)cc3Cl)c2=O)cc1OC`, the inhibition was 9.61% (inactive). In the case of `c1ccc(CN=C2Nc3ccccc3CS2)nc1`, the inhibition is 0.23% (inactive). Then `S=c1[nH]nc(CSCc2ccc(Cl)cc2Cl)n1-c1ccccc1`, with 7.09% (inactive).

As to `NS(=O)(=O)c1ccc(CCNC(=O)Nc2ccc(Cl)cc2)cc1`, the inhibition is 3.2% (inactive).

As to `Cc1ccccc1OCC(=O)NNC(=O)c1ccc(-n2cncn2)c([N+](=O)[O-])c1`, the inhibition was 5.5% (inactive). Next, `CCO[C@@H]1OC(C(=O)NCc2nc3ccccc3[nH]2)=C[C@H](C2CCCCC2)[C@H]1CCCO`: -0.5% (inactive); `CCCCN1C[C@H](c2ccc(Br)cc2)[C@@H](CC(=O)Nc2ccc(Br)cc2)C1=O`: 7.69% (inactive). For `O=C(O)c1ccc(NS(=O)(=O)c2ccc3c(c2)C(=O)c2cc(S(=O)(=O)Nc4ccc(C(=O)O)cc4)ccc2-3)cc1`, the inhibition is -0.7% (inactive). `CCCCCn1nnnc1-c1nc2cc3ccccc3cc2[nH]c1=O`: the inhibition is 55.2% (active). Consider `Cc1ccc(O)c(CNc2nc3ccccc3[nH]2)c1`, for which the inhibition was 24.5% (active). With `Cn1c(CCCOc2ccc(Cl)cc2Cl)n[nH]c1=S`, the inhibition is 1.8% (inactive).

Take `Cc1ccc(-c2cnc(C(O)c3cc(Cl)cc(Cl)c3)[nH]2)cc1` (stereo not drawn): the inhibition was 4.06% (inactive). Next, `O=C(Cn1c(NCCO)nc2ccccc21)c1ccc(Cl)cc1Cl`: 4.95% (inactive). Take `COc1ccc(-c2[nH]ncc2/C=N/NC(=O)c2cc(Br)ccc2O)c(OC)c1`: the inhibition is 2% (inactive). As for `O=S(=O)(c1ccc(Br)cc1)N1CCC(c2nc3ccccc3[nH]2)CC1`, the inhibition is 35.4% (active). Next, `CCN(CC)C(=O)C(=O)c1cn(CC(=O)NCc2ccc3c(c2)OCO3)c2ccccc12`: 2.71% (inactive); `O=C(CSc1nc2ccccc2[nH]1)N/N=C/C=C\c1ccccc1[N+](=O)[O-]`: 0.15% (inactive). As to `Cc1ccc(S(=O)(=O)c2c[nH]c3ccc(C)cc3c2=O)cc1`, the inhibition was 4.57% (inactive). Turning to `COc1ccc(NC(=O)C(NC(C)=O)C(=O)NCc2ccccc2Cl)cc1` (stereo not drawn), the inhibition was 3.32% (inactive). Next, `O=C(NNC(=O)c1ccc(-n2cncn2)c([N+](=O)[O-])c1)c1ccccc1`: 5.48% (inactive); `Cc1ccc(S(=O)(=O)c2c[nH]c3ccc(Cl)cc3c2=O)cc1`: 5.58% (inactive). Next, `CC(=O)c1ccc(NC(=O)c2ccc(-n3cncn3)c([N+](=O)[O-])c2)cc1`: 2.58% (inactive); `Clc1ccc(-c2cc(C3CCNCC3)[nH]n2)c(Cl)c1`: -0.28% (inactive); `CSc1nsc(NC(=O)Nc2ccccc2)n1`: 10% (inactive).

`CC(C)(C)c1ccc(/C=C2\SC(=O)N=C2N)cc1`: the inhibition was 7.36% (inactive). Turning to `OCCNc1nc2ccccc2n1-c1ncnc2sc3c(c12)CCC3`, the inhibition is 9.96% (inactive). Then `O=C(Nc1cccc([N+](=O)[O-])c1)N1CCc2ccccc2C1`, with 17% (active); and `Cc1ccc(N2C(=O)CC(NCc3ccc4c(c3)OCO4)C2=O)cc1Cl` (stereo not drawn), with -6.39% (inactive). Next, `CN(C(=O)CSc1nnc(Nc2ccccc2)s1)C1CCS(=O)(=O)C1` (stereo not drawn): 3.56% (inactive); `O=C1CCCN1CCCNc1ncnc2c1[nH]c1ccccc12`: -1.7% (inactive); `O=C(CC(=O)Nc1ccc(Cl)c(Cl)c1)N/N=C/c1ccc(O)cc1`: 3.68% (inactive). With `Cc1ccc(S(=O)(=O)N(C)C)cc1NC(=O)c1ccc(-n2cncn2)c([N+](=O)[O-])c1`, the inhibition was -2.08% (inactive). Then `COC(=O)CN1C(=S)N(c2ccccc2)C(=O)C1CC(=O)Nc1ccc(Cl)cc1` (stereo not drawn), with -3.1% (inactive); and `O=C(Nc1ccccc1)Nc1nnc(COc2ccccc2F)s1`, with 5.35% (inactive). For the molecule `Clc1ccccc1SCc1nc2ccccc2[nH]1`, the inhibition is 7.62% (inactive). For the molecule `O=C(NCCN1CCOCC1)c1ccccc1N1C(=O)[C@@H]2Cc3c([nH]c4ccccc34)C(c3cccc(Cl)c3)N2C1=O` (stereo partly drawn), the inhibition is -0.67% (inactive).

For the molecule `CC(C)OCCCNc1ncnc2c1[nH]c1ccc(F)cc12`, the inhibition was 47.3% (active). Next, `COC(=O)/C(=C\Nc1ccccc1)NC(=O)c1ccc(Cl)cc1Cl`: 11.3% (inactive). Regarding `O=C(NCC(O)c1nc2ccccc2[nH]1)c1ccc(Br)cc1` (stereo not drawn), the inhibition is 1.16% (inactive). As to `O=C(O)CCn1c(O)c(C=C2N=c3ccccc3=N2)sc1=S`, the inhibition was 0.39% (inactive). Next, `CCCCCCCC[n+]1cccc(C(=O)N2c3c(nc(N)[nH]c3=O)NC(C)C2C)c1` (stereo not drawn): 10% (inactive); `COc1ccc(OCC(O)CNC(=O)Nc2ccc(Cl)cc2)cc1` (stereo not drawn): -6% (inactive); `c1ccc2cc3c(NCCN4CCOCC4)ccnc3cc2c1`: 22.4% (active).

With `CCN1CCCC1CNc1ncnc2c1[nH]c1ccc(F)cc12` (stereo not drawn), the inhibition is -1.19% (inactive).
